Test results: PubChem BioAssay AID1159580 (chemical genetic matrix, 2015)
The whole screen tested about 5,500 compounds, of which about 2,000 (36%) were called active. About 18% were inconclusive and are not listed. Rule as the data show it: active = normalized growth mostly below about 0.91 (no sharp cut-off); inconclusive = no clear call, values can overlap the other calls; inactive = mostly above about 0.92. Some of the results follow.

Experiment: chemical genetic growth profiling, strain panel (AID 1159580);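 also: tested at 20 µM; growth read once vehicle control cultures reached saturation at 30 °C; 1 = growth at the plate median or of vehicle wells; lower values mean less growth of the strain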
Conditions: S. cerevisiae deletion strains, growth OD

Measured: normalized growth

COC(=O)Nc1nc2ccc(S(=O)c3ccccc3)cc2[nH]1 (stereo not given)
inactive: locus YAL021C, strain ccr4, active compounds read low 1.01 | locus YAL026C, strain drs2, active compounds read low 0.986 | locus YAL030W, strain snc1, active compounds read low 0.997 | locus YBL061C, strain skt5, active compounds read low 0.995 | locus YBR009C, strain hhf1, active compounds read low 0.999 | locus YBR023C, strain chs3, active compounds read low 0.993 | locus YBR171W, strain sec66, active compounds read low 0.971 | locus YBR231C, strain swc5, active compounds read low 0.993 | locus YBR279W, strain paf1, active compounds read low 0.994 | locus YCL011C, strain gbp2, active compounds read low 1.01 | locus YCL016C, strain dcc1, active compounds read low 1.01 | locus YCL061C, strain MRC1, active compounds read low 0.994 | locus YCL069W, strain vba3, active compounds read low 0.988 | locus YCR088W, strain abp1, active compounds read low 0.998 | locus YDL005C, strain med2, active compounds read low 0.994 | locus YDL040C, strain nat1, active compounds read low 1 | locus YDR001C, strain nth1, active compounds read low 0.983 | locus YDR069C, strain doa4, active compounds read low 0.99 | locus YDR137W, strain rgp1, active compounds read low 0.996 | locus YDR159W, strain sac3, active compounds read low 0.966 | locus YDR195W, strain ref2 0.969 | locus YDR297W, strain sur2, active compounds read low 0.997 | locus YDR334W, strain swr1, active compounds read low 0.983 | locus YDR335W, strain msn5, active compounds read low 0.973 | locus YDR392W, strain spt3, active compounds read low 1 | locus YEL003W, strain gim4, active compounds read low 0.962 | locus YEL037C, strain rad23, active compounds read low 0.993 | locus YEL061C, strain CIN8 (second series), active compounds read low 0.983 | locus YER015W, strain faa2, active compounds read low 0.995 | locus YER016W, strain bim1, active compounds read low 0.986 | locus YER111C, strain swi4, active compounds read low 0.986 | locus YER155C, strain BEM2 (second series), active compounds read low 0.953 | locus YFR010W, strain ubp6, active compounds read low 0.988 | locus YGL167C, strain pmr1, active compounds read low 0.984 | locus YGL173C, strain kem1, active compounds read low 0.991 | locus YGL227W, strain vid30, active compounds read low 0.986 | locus YGL240W, strain doc1, active compounds read low 0.967 | locus YGL253W, strain hxk2, active compounds read low 0.998 | locus YHR013C, strain ard1, active compounds read low 1.02 | locus YHR027C, strain rpn1, active compounds read low 0.989 | locus YHR030C, strain SLT2, active compounds read low 1.03 | locus YHR079C, strain IRE1, active compounds read low 1.02 | locus YHR142W, strain chs7, active compounds read low 0.994 | locus YJL092W, strain hpr5, active compounds read low 0.984 | locus YJL095W, strain BCK1 (second series), active compounds read low 1 | locus YJL095W, strain BCK1, active compounds read low 0.972 | locus YJL115W, strain asf1, active compounds read low 0.985 | locus YJL129C, strain trk1, active compounds read low 0.981 | locus YJL154C, strain vps35, active compounds read low 0.987 | locus YJL164C, strain tpk1, active compounds read low 1.01 | locus YJL166W, strain qcr8, active compounds read low 0.975 | locus YJL187C, strain SWE1, active compounds read low 0.984 | locus YJR066W, strain TOR1, active compounds read low 0.975 | locus YKL160W, strain elf1, active compounds read low 0.99 | locus YKR026C, strain gcn3, active compounds read low 0.979 | locus YKR091W, strain srl3, active compounds read low 1 | locus YLL001W, strain dnm1, active compounds read low 0.976 | locus YLL026W, active compounds read low 1 | locus YLL041C, strain sdh2, active compounds read low 0.99 | locus YLR027C, strain aat2, active compounds read low 0.989 | locus YLR113W, strain HOG1, active compounds read low 0.982 | locus YLR221C, strain rsa3, active compounds read low 1.01 | locus YLR258W, strain gsy2, active compounds read low 0.984 | locus YLR262C, strain YPT6 (second series), active compounds read low 0.987 | locus YLR320W, strain mms22, active compounds read low 1 | locus YLR342W, strain FKS1, active compounds read low 0.991 | locus YLR357W, strain rsc2, active compounds read low 0.993 | locus YLR370C, strain arc18, active compounds read low 0.998 | locus YLR384C, strain iki3, active compounds read low 0.986 | locus YML120C, strain ndi1, active compounds read low 0.998 | locus YMR058W, strain fet3, active compounds read low 0.993 | locus YMR125W, strain sto1, active compounds read low 0.982 | locus YMR129W, active compounds read low 0.99 | locus YMR205C, strain PFK2, active compounds read low 0.982 | locus YMR231W, strain pep5, active compounds read low 0.98 | locus YNL071W, strain lat1, active compounds read low 0.994 | locus YNL183C, strain NPR1, active compounds read low 0.971 | locus YNL209W, strain ssb2, active compounds read low 1.01 | locus YNL248C, strain rpa49, active compounds read low 1.01 | locus YNL322C, strain KRE1 (second series), active compounds read low 0.998 | locus YNR049C, strain mso1, active compounds read low 0.977 | locus YOR001W, strain rrp6, active compounds read low 0.982 | locus YOR070C, strain gyp1, active compounds read low 0.999 | locus YOR080W, strain dia2, active compounds read low 0.974 | locus YOR083W, strain WHI5, active compounds read low 0.991 | locus YOR106W, strain vam3, active compounds read low 1 | locus YOR231W, strain MKK1, active compounds read low 1 | locus YOR265W, strain rbl2, active compounds read low 0.992 | locus YOR270C, strain vph1, active compounds read low 1 | locus YOR290C, strain snf2, active compounds read low 1.01 | locus YPL051W, strain arl3, active compounds read low 0.993 | locus YPL078C, strain atp4, active compounds read low 0.963 | locus YPL106C, strain sse1, active compounds read low 0.99 | locus YPL240C, strain hsp82, active compounds read low 1 | locus YPL256C, strain CLN2, active compounds read low 1.01
